Measurements published in PubChem BioAssay (Tox21).
Values without a mark were called inactive. Results filed as inconclusive are left out. A call without a number means that no potency is given here. The source made the active and inactive calls. Unless noted, calls follow the shape of the dose curve; as a rule, active = well fitted curve in the direction sought with a large enough effect in the repeat runs; inconclusive = weak or mixed curves; inactive = no such curve, though single readings can be large; an effect the other way counts as inactive or inconclusive.

Key:
[1] = target: Androgen receptor (Homo sapiens) (UniProt P10275); test: qHTS assay to identify small molecule antagonists of the androgen receptor (AR) signaling pathway using the MDA cell line in the presence of 0.5 nM R1881 (AID 1259243); also: nearly all actives have a fitted effect of over 50% in size; also: potency is read from the fitted curve at half-maximal effect
Chain of Androgen receptor (Homo sapiens) (P10275 whole entry, looked up): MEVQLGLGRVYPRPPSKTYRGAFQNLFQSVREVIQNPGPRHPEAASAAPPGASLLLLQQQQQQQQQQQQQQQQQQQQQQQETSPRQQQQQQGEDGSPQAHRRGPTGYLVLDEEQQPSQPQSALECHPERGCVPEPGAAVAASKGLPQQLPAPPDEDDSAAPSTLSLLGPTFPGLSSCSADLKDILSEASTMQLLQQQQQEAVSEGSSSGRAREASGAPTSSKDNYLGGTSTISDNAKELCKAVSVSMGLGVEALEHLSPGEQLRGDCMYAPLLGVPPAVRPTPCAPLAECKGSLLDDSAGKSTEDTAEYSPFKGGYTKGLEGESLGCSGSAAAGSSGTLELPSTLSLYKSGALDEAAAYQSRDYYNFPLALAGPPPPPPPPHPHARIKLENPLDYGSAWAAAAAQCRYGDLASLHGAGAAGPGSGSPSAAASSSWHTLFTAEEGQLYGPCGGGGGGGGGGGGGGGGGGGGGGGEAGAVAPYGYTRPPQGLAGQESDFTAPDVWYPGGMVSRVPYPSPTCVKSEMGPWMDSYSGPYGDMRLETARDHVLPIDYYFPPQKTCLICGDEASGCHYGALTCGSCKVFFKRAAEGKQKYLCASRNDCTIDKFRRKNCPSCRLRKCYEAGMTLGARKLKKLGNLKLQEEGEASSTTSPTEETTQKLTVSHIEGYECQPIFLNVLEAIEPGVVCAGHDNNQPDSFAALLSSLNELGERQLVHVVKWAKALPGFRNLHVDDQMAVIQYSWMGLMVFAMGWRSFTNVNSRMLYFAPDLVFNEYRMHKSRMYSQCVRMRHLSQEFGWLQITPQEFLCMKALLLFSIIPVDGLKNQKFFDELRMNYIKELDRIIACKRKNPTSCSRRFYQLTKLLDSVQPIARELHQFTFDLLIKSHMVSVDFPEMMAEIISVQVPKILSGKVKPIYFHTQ
Outline: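 We exposed MDA-kb2 cells to compounds under 0.5 nM R1881 stimulation for 16 hr at 37C and quantified MMTV-driven luciferase by luminescence.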

[2] = target: Estrogen receptor (Homo sapiens) (UniProt P03372); test: qHTS assay to identify small molecule antagonists of the estrogen receptor alpha (ER-alpha) signaling pathway using the BG1 cell line in the presence of 0.1 nM 17-beta-estradiol (AID 1259244); also: nearly all actives have a fitted effect of over 50% in size; also: potency is read from the fitted curve at half-maximal effect
Chain of Estrogen receptor (Homo sapiens) (P03372 whole entry, looked up): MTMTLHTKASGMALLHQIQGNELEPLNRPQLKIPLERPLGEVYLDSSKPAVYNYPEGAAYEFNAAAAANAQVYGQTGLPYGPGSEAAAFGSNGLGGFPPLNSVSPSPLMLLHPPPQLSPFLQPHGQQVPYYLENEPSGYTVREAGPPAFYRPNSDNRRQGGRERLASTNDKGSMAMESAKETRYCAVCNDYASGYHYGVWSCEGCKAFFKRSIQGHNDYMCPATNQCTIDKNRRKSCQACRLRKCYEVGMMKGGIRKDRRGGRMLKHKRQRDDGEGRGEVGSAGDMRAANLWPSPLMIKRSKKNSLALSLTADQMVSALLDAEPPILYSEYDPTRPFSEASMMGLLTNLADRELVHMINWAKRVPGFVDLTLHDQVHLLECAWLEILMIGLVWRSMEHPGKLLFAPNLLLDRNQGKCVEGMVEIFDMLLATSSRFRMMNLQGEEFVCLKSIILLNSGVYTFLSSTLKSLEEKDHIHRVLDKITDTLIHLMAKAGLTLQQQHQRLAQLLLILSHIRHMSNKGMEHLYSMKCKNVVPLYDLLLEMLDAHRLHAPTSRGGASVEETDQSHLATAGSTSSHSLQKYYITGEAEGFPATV
Outline: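 VM7Luc4E2; 4xERE-luciferase; 0.1 nM E2 final; 22 h co-incubation, 37C; ONE-Glo luminescence after 30 min at room temperature.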

[3] = qHTS assay to identify small molecule HDAC inhibitors (AID 1259364);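 also: wild-type HCT-116 cells with endogenous class I/II HDAC activity; top concentration of the series differs between compounds; nearly all actives have a fitted effect of over 45% in size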
Outline: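 Relative class I and II HDAC activity is taken from the luminogenic signal in HCT-116 cells, with compound exposure 2 hr and reagent development 30 min at room temperature.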

[4] = qHTS assay to identify small molecule antagonists of the sonic hedgehog signaling (Shh) pathway - cell viability counter screen (AID 1259367); also: nearly all actives have a fitted effect of over 55% in size; also: potency is read from the fitted curve at half-maximal effect
Outline: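 After a 4 hr settling period, 3T3 Gli1-Luc cells were treated with DMSO-dissolved chemicals and conditioned medium, kept 24 hr at 37C in 5% CO2, and assayed for viability by CellTiter-Fluor fluorescence following 1 hr reagent incubation.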

[5] = qHTS assay to identify small molecule agonists of the sonic hedgehog signaling (Shh) pathway (AID 1259368; calls by dose curve; also: series mostly up to about 92 µM; nearly all actives have a fitted effect of over 15% in size)
Outline: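 Mouse fibroblast (NIH/3T3) reporter cells with stably integrated Gli1-Luc were treated 24 hr with compound; firefly luciferase luminescence served as the read-out.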

[6] = target: Estrogen receptor beta (Homo sapiens) (UniProt Q92731); test: qHTS assay to identify small molecule agonists of the estrogen receptor beta (ER-beta) signaling pathway (AID 1259377; active = well fitted activation curve with a large enough effect in the signal ratio in the repeat runs, not every such curve was filed as active; the % refers to the signal ratio)
Chain of Estrogen receptor beta (Homo sapiens) (Q92731 whole entry, looked up): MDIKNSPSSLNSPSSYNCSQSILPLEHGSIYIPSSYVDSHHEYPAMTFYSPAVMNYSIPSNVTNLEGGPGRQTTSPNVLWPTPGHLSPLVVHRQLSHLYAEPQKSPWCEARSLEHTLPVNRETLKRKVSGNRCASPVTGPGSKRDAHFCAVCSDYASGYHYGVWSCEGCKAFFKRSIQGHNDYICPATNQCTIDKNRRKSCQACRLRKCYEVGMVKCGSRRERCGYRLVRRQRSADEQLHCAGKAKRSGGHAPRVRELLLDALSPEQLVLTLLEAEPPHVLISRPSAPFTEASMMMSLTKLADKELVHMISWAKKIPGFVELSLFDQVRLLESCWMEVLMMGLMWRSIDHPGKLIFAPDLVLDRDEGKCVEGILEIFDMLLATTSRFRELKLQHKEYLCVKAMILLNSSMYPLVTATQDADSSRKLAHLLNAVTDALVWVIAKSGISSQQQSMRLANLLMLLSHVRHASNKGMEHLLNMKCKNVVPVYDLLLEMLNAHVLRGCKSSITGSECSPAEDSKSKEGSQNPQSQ
Outline: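 ER-beta-UAS-bla HEK293T (GripTite) cells carrying a UAS-driven beta-lactamase reporter, in medium with 2% charcoal-stripped FBS, were exposed to compounds for 16 hr at 37C; LiveBLAzer B/G FRET substrate was then added and fluorescence read after 2 hours at room temperature.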

[7] = qHTS assay to identify small molecule agonists of the androgen receptor (AR) signaling pathway in the presence of an antagonist - cell viability counter screen (AID 1259379); also: nearly all actives have a fitted effect of over 25% in size; also: potency is read from the fitted curve at half-maximal effect
Outline: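 A CellTiter-Fluor read-out measured viability of MDA-kb2 reporter cells (MMTV promoter with AR and GR response elements). Treatment: nilutamide 3.0uM final with compounds at 15 concentrations, 16 hr, 37C, 0% CO2.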

[8] = qHTS assay to identify small molecule agonists of the estrogen receptor beta (ER-beta) signaling pathway - cell viability counter screen (AID 1259380); also: nearly all actives have a fitted effect of over 30% in size; also: potency is read from the fitted curve at half-maximal effect
Outline: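 Cells used were ER-beta-UAS-bla HEK293T in medium with 2% charcoal-stripped FBS. They were treated for 16 hr at 37C. Viability came from CellTiter-Glo luminescence.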

[9] = target: Androgen receptor (Homo sapiens) (UniProt P10275); test: qHTS assay to identify small molecule agonists of the androgen receptor (AR) signaling pathway in the presence of an antagonist (AID 1259381; calls by dose curve; also: nearly all actives have a fitted effect of over 15% in size)
Outline: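 Using human MDA-kb2 cells with an MMTV promoter–luciferase construct (AR and GR response elements), agonist activity is scored under 3.0uM nilutamide (final) co-treatment; 16hr incubation, 37C, luminescence readout via ONE-Glo.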

[10] = qHTS assay to identify small molecule antagonists of the estrogen receptor beta (ER-beta) signaling pathway - cell viability counter screen (AID 1259382); also: nearly all actives have a fitted effect of over 55% in size; also: potency is read from the fitted curve at half-maximal effect
Outline: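 Agonist-stimulated (1nM E2) ER-beta-UAS-bla HEK293T cells are incubated with library compounds for 16 hr at 37C. Cell viability is then assessed in the reporter-assay wells by adding CellTiter-Glo and reading luminescence after 30 min.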

[11] = target: Estrogen receptor (Homo sapiens) (UniProt P03372); test: qHTS assay to identify small molecule agonists of the estrogen receptor alpha (ER-alpha) signaling pathway in the presence of an antagonist (AID 1259383; calls by dose curve; also: top concentration of the series differs between compounds; nearly all actives have a fitted effect of over 15% in size)
Outline: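 Using VM7Luc4E2 cells seeded 24hr before treatment, antagonist ICI-182,780 (10.0nM final) was added, followed by compounds at 15 concentrations. Plates incubated 22hr; ONE-Glo luminescence quantified reporter activity.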

[12] = qHTS assay to identify small molecule agonists of the sonic hedgehog signaling (Shh) pathway - cell viability counter screen (AID 1259366); also: nearly all actives have a fitted effect of over 50% in size; also: potency is read from the fitted curve at half-maximal effect
Outline: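 NIH/3T3-derived 3T3 Gli1-Luc cells (stable Gli1-responsive firefly luciferase reporter) were seeded, rested 4 hr at 37 C/5% CO2, then exposed to compounds in DMSO for 24 hr; viability was read by CellTiter-Fluor fluorescence in the same wells.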

[13] = qHTS assay to identify small molecule antagonists of the sonic hedgehog signaling (Shh) pathway (AID 1259369; calls by dose curve; also: nearly all actives have a fitted effect of over 45% in size; also: potency is read from the fitted curve at half-maximal effect)
Outline: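 Conditioned medium drives Shh signalling in 3T3Gli1-Luc cells; compounds in DMSO co-applied, 24hr at 37 C, then luciferase luminescence.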

[14] = target: Estrogen receptor beta (Homo sapiens) (UniProt Q92731); test: qHTS assay to identify small molecule antagonists of the estrogen receptor beta (ER-beta) signaling pathway (AID 1259378; active = well fitted inhibition curve with a large enough effect in the signal ratio in the repeat runs, not every such curve was filed as active; the % refers to the signal ratio; also: potency is read from the fitted curve at half-maximal effect)
Outline: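 ER-beta-UAS-bla HEK293T (GripTite) cells in 2% charcoal-stripped FBS medium were preincubated 6 hr at 37C, dosed with compound, then stimulated with 1 nM E2 (final) for 16 hr; beta-lactamase reporter read by B/G FRET fluorescence after 2 hr substrate loading.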

[15] = qHTS assay to identify small molecule agonists or antagonists of the thyroid stimulating hormone receptor (TSHR) signaling pathway - wild type cell line counter screen (AID 1259384; calls by dose curve)
Outline: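 Wild-type HEK293 cells were plated 18 h at 37 C/5% CO2, pin-dosed with compound plus Ro20-1724 medium, held 30 min at room temperature, then given cAMP-d2 and anti-cAMP-cryptate; fluorescence was read after 1 h. Fifteen concentrations, triplicate.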

[16] = qHTS assay to identify small molecule HDAC inhibitors - cell viability counter screen (AID 1259365); also: series mostly up to about 92 µM; nearly all actives have a fitted effect of over 50% in size
Outline: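 Wild-type HCT-116 cells were seeded at 1,500 per well, incubated overnight at 37 C, then exposed to compounds in DMSO for 2hr. Viability was read by CellTiter-Glo luminescence after 30min at room temperature.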

[17] = target: Thyrotropin receptor (Homo sapiens) (UniProt P16473); test: qHTS assay to identify small molecule antagonists of the thyroid stimulating hormone receptor (TSHR) signaling pathway (AID 1259385; calls by dose curve; also: nearly all actives have a fitted effect of over 20% in size; also: potency is read from the fitted curve at half-maximal effect)
Chain of Thyrotropin receptor (Homo sapiens) (P16473 whole entry, looked up): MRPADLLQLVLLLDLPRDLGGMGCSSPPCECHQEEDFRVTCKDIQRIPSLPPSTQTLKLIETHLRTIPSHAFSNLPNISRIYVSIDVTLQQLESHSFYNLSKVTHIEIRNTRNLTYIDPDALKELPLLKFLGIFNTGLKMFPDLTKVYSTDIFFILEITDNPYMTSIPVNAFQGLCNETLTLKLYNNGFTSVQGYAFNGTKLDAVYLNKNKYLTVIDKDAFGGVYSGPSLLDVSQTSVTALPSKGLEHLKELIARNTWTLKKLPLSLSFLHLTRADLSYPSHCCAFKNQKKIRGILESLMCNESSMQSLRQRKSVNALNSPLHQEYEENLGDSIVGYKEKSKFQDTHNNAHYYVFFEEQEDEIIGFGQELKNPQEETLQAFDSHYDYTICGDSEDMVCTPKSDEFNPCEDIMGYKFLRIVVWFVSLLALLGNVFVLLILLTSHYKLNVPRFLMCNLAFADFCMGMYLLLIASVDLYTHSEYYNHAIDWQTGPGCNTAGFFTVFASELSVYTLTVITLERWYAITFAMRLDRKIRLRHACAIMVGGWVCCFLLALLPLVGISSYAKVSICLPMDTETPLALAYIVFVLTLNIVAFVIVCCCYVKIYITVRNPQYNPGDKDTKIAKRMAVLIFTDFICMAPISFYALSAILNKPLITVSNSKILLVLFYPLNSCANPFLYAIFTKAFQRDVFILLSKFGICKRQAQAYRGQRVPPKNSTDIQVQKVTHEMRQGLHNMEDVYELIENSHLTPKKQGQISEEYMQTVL
Outline: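 TSHR-HEK293 cells were plated and held 18 h at 37C/5% CO2, then given compound plus Ro20-1724 and stimulated with TSH at 1.5 ng/mL final. After 30 min at room temperature, cAMP was detected with cAMP-d2/anti-cAMP-cryptate (1 h) by fluorescence.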

[18] = qHTS assay to identify small molecule phospholipidosis (PLD) inducers (AID 1259344; active = well fitted curve in the direction sought with a large enough effect; an effect the other way counts as inactive or inconclusive; also: potency is read from the fitted curve at half-maximal effect)
Outline: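 HepG2 cells grown on collagen I take up LipidTOX Red while exposed to compound for 24 h; after fixation they are imaged at 20x and pit metrics are extracted.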

[19] = qHTS assay to identify small molecule antagonists of the androgen receptor (AR) signaling pathway using the MDA cell line in the presence of 0.5 nM R1881 - cell viability counter screen (AID 1259242); also: nearly all actives have a fitted effect of over 45% in size
Outline: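 R1881 at 0.5 nM final stimulated MDA-kb2 cells during 16 hr compound treatment at 37C. Cytotoxicity read: CellTiter-Fluor fluorescence after 30 min.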

SMILES	Potency [1]	Potency [2]	Potency [3]	Potency [4]	Potency [5]	Potency [6]	Potency [7]	Potency [8]	Potency [9]	Potency [10]	Potency [11]	Potency [12]	Potency [13]	Potency [14]	outcome [15]	Potency [16]	Potency [17]	Potency [18]	Potency [19]
O=C1c2c(O)ccc(Nc3ccc(CCO)cc3)c2C(=O)c2c([N+](=O)[O-])ccc(O)c21	54.5 µM (active)	inactive	inactive	48.6 µM (active)	inactive	inactive	43.3 µM (active)	17.2 µM (active)	inactive	inactive	inactive	–	–	–	–	–	–	–	–
CC(=O)N1CCN(c2ccc(OC[C@H]3CO[C@](Cn4ccnc4)(c4ccc(Cl)cc4Cl)O3)cc2)CC1	–	27.3 µM (active)	inactive	27.3 µM (active)	inactive	–	54.5 µM (active)	48.6 µM (active)	–	30.6 µM (active)	inactive	54.5 µM (active)	3.06 µM (active)	21.7 µM (active)	inactive	–	–	–	–
Clc1ccc(C(Cn2ccnc2)OCc2ccc(Sc3ccccc3)cc2)c(Cl)c1 (stereo not given)	–	inactive	inactive	inactive	inactive	inactive	inactive	inactive	–	inactive	–	–	–	inactive	inactive	inactive	inactive	–	–
Cc1cc(=O)oc2cc(N(C)C)ccc12	–	–	inactive	–	inactive	–	–	–	–	–	–	–	inactive	–	inactive	inactive	inactive	–	–
CC/C(=C(\c1ccc(O)cc1)c1ccc(OCCN(C)C)cc1)c1ccccc1	61.3 µM (active)	–	inactive	30.7 µM (active)	inactive	–	61.3 µM (active)	24.4 µM (active)	inactive	27.4 µM (active)	–	–	9.71 µM (active)	–	inactive	–	77.1 µM (active)	–	–
OCCN1CCN(CC/C=C2/c3ccccc3Sc3ccc(C(F)(F)F)cc32)CC1	26.6 µM (active)	inactive	inactive	inactive	inactive	inactive	–	21.1 µM (active)	inactive	26.6 µM (active)	inactive	21.1 µM (active)	–	11.9 µM (active)	inactive	inactive	inactive	10 µM (active)	–
N#CSc1ccc(N)c([N+](=O)[O-])c1	30.8 µM (active)	–	inactive	30.8 µM (active)	inactive	–	54.8 µM (active)	–	inactive	–	–	69 µM (active)	12.3 µM (active)	19.4 µM (active)	inactive	inactive	61.5 µM (active)	–	–
CSc1ccc2c(c1)C(N1CCN(C)CC1)Cc1ccccc1S2 (stereo not given)	–	inactive	inactive	–	inactive	–	–	16.8 µM (active)	–	16.8 µM (active)	–	23.7 µM (active)	15 µM (active)	–	–	inactive	–	–	–
O=C1Cc2cc(CCN3CCN(c4nsc5ccccc45)CC3)c(Cl)cc2N1	–	inactive	inactive	–	inactive	inactive	–	23.7 µM (active)	–	–	inactive	23.7 µM (active)	29.8 µM (active)	–	inactive	inactive	inactive	inactive	–
CCCCN1C(=O)[C@@H]([C@H](O)C2CCCCC2)NC(=O)C12CCN(Cc1ccc(Oc3ccc(C(=O)O)cc3)cc1)CC2	–	–	inactive	–	inactive	inactive	–	–	–	–	inactive	–	–	–	inactive	inactive	inactive	–	inactive
OCCN(CCO)c1nc(N2CCCCC2)c2nc(N(CCO)CCO)nc(N3CCCCC3)c2n1	–	–	inactive	–	inactive	–	–	–	inactive	inactive	inactive	–	2.11 µM (active)	–	–	inactive	–	inactive	–
CC(C)C(C)(C)C(C)(C)C(C)(C)S	inactive	inactive	inactive	inactive	inactive	inactive	inactive	inactive	inactive	–	–	inactive	–	inactive	inactive	inactive	–	inactive	–
CCc1cc(Cc2cc(CC)cc(C(C)(C)C)c2O)c(O)c(C(C)(C)C)c1	30.6 µM (active)	–	inactive	61.1 µM (active)	inactive	–	54.5 µM (active)	19.3 µM (active)	inactive	24.3 µM (active)	–	61.1 µM (active)	27.3 µM (active)	–	inactive	inactive	inactive	–	–
CCN(CC)CCNC(=O)c1c(C)[nH]c(/C=C2\C(=O)Nc3ccc(F)cc32)c1C	–	–	inactive	13.3 µM (active)	inactive	–	29.8 µM (active)	11.9 µM (active)	–	11.9 µM (active)	–	5.96 µM (active)	3.35 µM (active)	33.5 µM (active)	–	inactive	–	–	–
Fc1ccc(C(c2ccc(F)cc2)N2CCN(C/C=C/c3ccccc3)CC2)cc1	–	inactive	inactive	inactive	inactive	inactive	–	–	–	–	inactive	inactive	inactive	16.8 µM (active)	inactive	inactive	inactive	–	–
